From PubChem BioAssay (NCATS) come the findings set out here.

Results filed as inconclusive are left out. Activity calls are given as the source filed them. The call rests on the fitted dose curve; in most records, active means well fitted curve in the direction sought with a large enough effect; inconclusive means small, poorly fitted or top-dose-only effect, or another doubt; inactive means no such curve, though single readings can be large; an effect the other way counts as inactive or inconclusive.

The target of the first assay is Cytochrome P450 3A4 (Homo sapiens) (UniProt P08684). The experiment in a line: qHTS Assay for Inhibitors and Substrates of Cytochrome P450 3A4 (AID 884). Further: on the % scale 0 is the no-effect control and ±100 the full control effect; nearly all actives have a fitted effect of over 50% in size. The conditions noted are these: recombinant CYP3A4, Luciferin-PPXE luminescence; series mostly up to 57.1 µM; activity change, negative = inhibition: at the top concentration. The gist of the method: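 Luminescent readout of luciferin produced by CYP3A4 (20 nM) dealkylation of Luciferin-PPXE, 25 uM (its KM). NADPH-driven reaction ran 60 min at RT after 10 min compound preincubation; data scaled to 57 uM ketoconazole as 100% inhibition.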
Cytochrome P450 3A4 (Homo sapiens), sequence (P08684 whole entry, looked up): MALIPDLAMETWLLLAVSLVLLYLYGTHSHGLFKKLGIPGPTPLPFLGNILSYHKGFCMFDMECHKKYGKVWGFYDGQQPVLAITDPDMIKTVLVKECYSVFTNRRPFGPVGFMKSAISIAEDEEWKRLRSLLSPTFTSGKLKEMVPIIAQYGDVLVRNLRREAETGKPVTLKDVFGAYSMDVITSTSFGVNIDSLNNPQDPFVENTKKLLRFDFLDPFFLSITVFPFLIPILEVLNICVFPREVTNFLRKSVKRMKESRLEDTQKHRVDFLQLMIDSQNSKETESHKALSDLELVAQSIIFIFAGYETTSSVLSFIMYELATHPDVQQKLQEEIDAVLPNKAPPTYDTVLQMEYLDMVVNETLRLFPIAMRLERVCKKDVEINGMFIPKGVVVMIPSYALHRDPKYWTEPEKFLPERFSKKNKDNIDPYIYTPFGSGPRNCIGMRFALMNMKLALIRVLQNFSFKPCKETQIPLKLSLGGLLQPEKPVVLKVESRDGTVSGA
Regarding `OCC(O)CN1CCN(c2ccccc2)CC1` (centres undefined), the “activity change, negative = inhibition” value was -5.11% (inactive).
Consider `CC(CN1c2ccccc2Sc2ccccc21)N(C)C` (centres undefined), for which the “activity change, negative = inhibition” value is -22.3% (inactive).
`O=c1cc(CO)occ1O`: the “activity change, negative = inhibition” value is -9.7% (inactive).
For the compound `CN(C)CC[C@@H](c1ccc(Cl)cc1)c1ccccn1`, the “activity change, negative = inhibition” value is -2.49% (inactive).
Turning to `NCC(=O)CCC(=O)O`, the “activity change, negative = inhibition” value was -3.87% (inactive).
`NC(=O)NC(=O)Cc1ccccc1`: the “activity change, negative = inhibition” value is -9.28% (inactive).
As for `CCCCCCCCCCCCCCCCCCOCC(O)CO` (centres undefined), the “activity change, negative = inhibition” value is -11.9% (inactive).
Consider `O=C(O)c1ccccc1O`, for which the “activity change, negative = inhibition” value was -3.54% (inactive).

For another assay the target is unchanged. The experiment in a line: qHTS Assay for Activators of Cytochrome P450 3A4 (AID 885). Further: nearly all actives have a fitted effect of over 65% in size. The conditions noted are these: recombinant CYP3A4, Luciferin-PPXE luminescence, 60 min; series mostly up to 57.1 µM; activity change, positive = activation: at the top concentration. The gist of the method: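 Luminescent readout of luciferin formed from 25 uM Luciferin-PPXE (KM level) by 20 nM CYP3A4 in 200 mM KPO4, with 60 min NADPH-driven reaction at room temperature after 10 min compound exposure. Ketoconazole (57 uM) defined 100% inhibition.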
Regarding `CC1=C(/C=C/C(C)=C/C=C/C(C)=C/C(=O)O)C(C)(C)CCC1`, the “activity change, positive = activation” value is -37.3% (inactive).
`CCN(CC)C(C)CN1c2ccccc2Sc2ccccc21` (centres undefined): the “activity change, positive = activation” value was -51.1% (inactive).
`CN(C)CCCN1c2ccccc2CCc2ccccc21`: the outcome was inactive.
In the case of `CCN(CC)CCCC(C)Nc1c2ccc(Cl)cc2nc2ccc(OC)cc12` (centres undefined), the “activity change, positive = activation” value is -74.6% (inactive).
Regarding `CCCCN(CCCC)CCCOC(=O)c1ccc(N)cc1`, the “activity change, positive = activation” value was -50.5% (inactive).
Take `CC(CN(C)C)CN1c2ccccc2CCc2ccccc21` (centres undefined): the “activity change, positive = activation” value was -53.5% (inactive).
